Records with an inconclusive call do not appear. Activity calls are given as the source filed them. The call rests on the fitted dose curve; in most records, active means well fitted curve in the direction sought with a large enough effect; inconclusive means small, poorly fitted or top-dose-only effect, or another doubt; inactive means no such curve, though single readings can be large; an effect the other way counts as inactive or inconclusive.
Columns and labels:
[1] = qHTS of pediatric cancer cell lines to identify multiple opportunities for drug repurposing: Primary screen for SJ-GBM2 cells (AID 1347091)
In short: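 Eight- or eleven-point concentration series, 48 h treatment at 37 degrees C in growth media; readout CellTiter-Glo luminescence. Potency and efficacy were taken from the concentration-response curves.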

[2] = qHTS of pediatric cancer cell lines to identify multiple opportunities for drug repurposing: Primary screen for SK-N-MC cells (AID 1347093)
In short: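 Metabolically active cells were quantified by ATP-dependent luminescence (CellTiter-Glo, 15 min at room temperature) following 48 h treatment. Cells had been plated at 500-1,000 per well and settled for 5 h beforehand.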

[3] = qHTS of pediatric cancer cell lines to identify multiple opportunities for drug repurposing: Primary screen for BT-37 cells (AID 1347094)
In short: (§1)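 ATP-based luminescence (CellTiter-Glo) quantifies viability after a 48-hour exposure. Compounds are dosed across 8 or 11 final concentrations; DMSO and 2.3 µM bortezomib serve as controls.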

[4] = qHTS of pediatric cancer cell lines to identify multiple opportunities for drug repurposing: Primary screen for U-2 OS cells (AID 1347096); further: nearly all actives have a fitted effect of over 50% in size
In short: (§2)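 Cells (500-1,000/well) in growth media were settled 5 h at 37 degrees C, then given compounds for 48 h. Viability was read as CellTiter-Glo luminescence. Primary runs used MIPE at 11 points (0.78 nM-46 µM) and NPC at 8 points (0.59 nM-46 µM); follow-ups used 11 points.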

[5] = qHTS of pediatric cancer cell lines to identify multiple opportunities for drug repurposing: Primary screen for Saos-2 cells (AID 1347097); further: nearly all actives have a fitted effect of over 40% in size
In short: as §1

[6] = qHTS of pediatric cancer cell lines to identify multiple opportunities for drug repurposing: Primary screen for SK-N-SH cells (AID 1347098); further: nearly all actives have a fitted effect of over 65% in size
In short: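 Cells (500-1,000/well) rested 5 h, then received compounds for 48 h; metabolically active cells were measured by CellTiter-Glo luminescence. Final concentrations spanned up to 46 µM (MIPE, 11-point) or 0.59 nM-46 µM (NPC, 8-point) in primary screens, 11-point in follow-ups.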

[7] = qHTS of pediatric cancer cell lines to identify multiple opportunities for drug repurposing: Primary screen for NB1643 cells (AID 1347099); further: nearly all actives have a fitted effect of over 50% in size
In short: as §1

[8] = qHTS of pediatric cancer cell lines to identify multiple opportunities for drug repurposing: Primary screen for LAN-5 cells (AID 1347100)
In short: as §2

[9] = qHTS of pediatric cancer cell lines to identify multiple opportunities for drug repurposing: Primary screen for NB-EBc1 cells (AID 1347095)
In short: as §1

[10] = qHTS of pediatric cancer cell lines to identify multiple opportunities for drug repurposing: Primary screen for A673 cells (AID 1347092); further: nearly all actives have a fitted effect of over 45% in size
In short: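 Luminescence from CellTiter-Glo, taken after 15 min at room temperature, served as the proxy for metabolically active cells following 48 h treatment. Both potency and efficacy were taken from curves fitted to the titration data.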

Measured: Potency
Potency means the concentration at half of the fitted maximal effect.

Nc1ccc(C(=O)O)c(O)c1
not listed: [9] | [10]
inactive: all other assays above

CCCCCCCCCCCC(=O)[O][Sn]([CH2]CCC)([CH2]CCC)[O]C(=O)CCCCCCCCCCC
not listed: [10]
inactive: all other assays above

COC(=O)Nc1nc2ccc(C(=O)C3CC3)cc2[nH]1
active: [1] 0.841 µM | [2] 1.06 µM | [3] 2.19 µM | [9] 0.596 µM | [5] 0.841 µM | [8] 0.841 µM

Cc1ccc(O)c(-n2nc3ccccc3n2)c1
not listed: [9] | [10]
inactive: all other assays above

C[N+]1(C)[C@@H]2CC(OC(=O)[C@H](CO)c3ccccc3)C[C@H]1[C@@H]1O[C@@H]12 (some centres undefined)
not listed: [9] | [10]
inactive: all other assays above

c1ccc2sc(SSc3nc4ccccc4s3)nc2c1
not listed: [9] | [10]
inactive: all other assays above

CCCCCCCC/C=C/C(=O)O
active: [2] 42.2 µM
inactive: [1] | [3] | [4] | [5] | [8]

CNC(=O)c1c(I)c(NC(=O)CCCCC(=O)Nc2c(I)c(C(=O)O)c(I)c(C(=O)NC)c2I)c(I)c(C(=O)O)c1I
not listed: [9] | [10]
inactive: all other assays above

CCCCCCCCCCCCCCCCCC(=O)O
not listed: [9] | [10]
inactive: all other assays above

CCCSc1ccc2nc(NC(=O)OC)[nH]c2c1
active: [1] 0.422 µM | [2] 0.841 µM | [3] 2.46 µM | [9] 0.266 µM | [5] 4.22 µM | [8] 1.19 µM

CN1CCN(c2cc3c(nn2)Oc2ccccc2N3C)CC1
not listed: [10]
inactive: all other assays above

COC(=O)c1nc(Cl)c(Cl)nc1N
active: [1] 5.31 µM | [2] 0.668 µM | [3] 13.8 µM | [9] 1.33 µM | [4] 13.3 µM | [5] 2.37 µM | [6] 3.44 µM | [8] 3.35 µM

CCCCCCCCCCCCOCCO
not listed: [9] | [10]
inactive: all other assays above

O=C(Nc1ccc(C(=O)O)c(O)c1)c1ccccc1
not listed: [9] | [10]
inactive: all other assays above

O=C(O)Cc1ccc2c(c1)C(=O)c1ccccc1CO2
not listed: [10]
inactive: all other assays above

C=CCCCCCCCCC(=O)O
not listed: [10]
inactive: all other assays above

O=C(/C=C/c1ccccc1)NCCO
not listed: [9] | [10]
inactive: all other assays above

COc1ccc(-c2cc(=S)ss2)cc1
not listed: [9] | [10]
inactive: all other assays above

Cc1c(N)c(=O)n(-c2ccccc2)n1C
not listed: [10]
inactive: all other assays above

C/C(=N\O)c1ccc(OCC(=O)N2CCCCC2)cc1
not listed: [9] | [10]
inactive: all other assays above

CC(N)C(=O)OC(C)(C)Cc1ccc(Cl)cc1 (centres undefined)
not listed: [9] | [10]
inactive: all other assays above

C#C[C@]1(O)CC[C@H]2[C@@H]3CCc4cc(O)ccc4[C@H]3CC[C@@]21C
inactive: [4]
active: [2] 4.73 µM | [5] 8.41 µM

CCCC(=O)OC[C@@H](OC(=O)CCC)[C@@H](OC(=O)CCC)[C@H](Cn1c2nc(=O)[nH]c(=O)c-2nc2cc(C)c(C)cc21)OC(=O)CCC
inactive: [1] | [4] | [6] | [7]

Cc1c(C(=O)O)c(O)cc2c1C(=O)c1c(O)c([C@@H]3O[C@H](CO)[C@@H](O)[C@H](O)[C@H]3O)c(O)c(O)c1C2=O
inactive: [4] | [6] | [7]

Nc1nc2ccc([N+](=O)[O-])cc2s1
inactive: [1] | [5] | [8]

COc1cc2c3cc1Oc1cc(ccc1O)C[C@@H]1c4c(cc(OC)c(O)c4Oc4ccc(cc4)C[C@@H]3N(C)CC2)CC[N+]1(C)C
not listed: [2] | [9] | [10]
inactive: all other assays above

COC(=O)C1=C(C)NC(C)=C(C(=O)OCC(C)=O)C1c1ccccc1[N+](=O)[O-] (centres undefined)
inactive: [4] | [8]
active: [2] 13.3 µM

c1ccc(CCNc2nc(-c3ccccc3)cs2)cc1
inactive: [2] | [3] | [4] | [7] | [8]

Cc1cc(O)c2ccccc2c1O
active: [2] 21.1 µM | [6] 34.4 µM | [7] 18.8 µM

O=c1[nH]c2ccccc2n1CCCN1CCN(C(c2ccccc2)c2ccccc2)CC1
inactive: [9] | [4] | [7]
active: [6] 24.4 µM

CC(C(=O)O)c1ccc(C(=O)c2ccccc2)s1 (centres undefined)
not listed: [1]
inactive: all other assays above

O=C(CS)Nc1ccccc1
inactive: [3] | [4] | [6]

CC(C(=O)O)c1ccc2c(c1)[nH]c1ccc(Cl)cc12 (centres undefined)
not listed: [2] | [6] | [10]
inactive: all other assays above

O=Cc1ccc(O)c(O)c1O
inactive: [1] | [3] | [9]

Nc1ccc([N+](=O)[O-])cc1O
active: [10] 0.001 µM | [2] 0.001 µM
inactive: [4] | [6]

COC(=O)C1=C(C)NC(C)=C(C(=O)OCC(C)C)C1c1ccccc1[N+](=O)[O-] (centres undefined)
inactive: [1] | [5]

CN(C)c1ccc(C(=C2C=CC(=[N+](C)C)C=C2)c2ccccc2)cc1
active: [10] 0.0422 µM | [2] 0.0531 µM | [3] 0.0978 µM | [4] 1.33 µM | [5] 0.0531 µM | [6] 1.09 µM | [7] 0.133 µM

Nc1ccc(O)c([N+](=O)[O-])c1
inactive: [1] | [3] | [4] | [7]

O=C(O)c1cc(O)c(O)c(O)c1
not listed: [5] | [9] | [10]
inactive: all other assays above

C#CC1(O)CC[C@H]2[C@@H]3CCC4=CCCC[C@@H]4[C@H]3CC[C@@]21C (some centres undefined)
inactive: [1] | [3] | [9] | [8]
active: [6] 24.4 µM

Cc1nc2ccccc2n1Cc1ccc(Cl)cc1
active: [2] 18.8 µM
inactive: [1] | [4]

CC(C)OC(=O)c1cc(C(=O)OC(C)C)cc([N+](=O)[O-])c1
not listed: [2] | [9] | [10]
inactive: all other assays above

[O-][n+]1ccccc1SSc1cccc[n+]1[O-]
active: [2] 0.058 µM | [3] 3.01 µM | [4] 0.231 µM | [5] 0.092 µM | [6] 0.067 µM | [7] 0.092 µM

Oc1c(Br)cc(Br)c2cccnc12
inactive: [4]
active: [1] 11.9 µM | [2] 10.6 µM | [9] 10.6 µM | [5] 11.9 µM

CCOc1ccc2nc(S(N)(=O)=O)sc2c1
inactive: [1] | [4] | [6] | [7] | [8]

CCCCC1C(=O)N(c2ccccc2)N(c2ccc(O)cc2)C1=O (centres undefined)
active: [1] 10.6 µM | [2] 2.66 µM | [9] 2.99 µM | [5] 16.8 µM | [7] 6.68 µM | [8] 5.96 µM

NC(=O)C(c1ccccc1)(c1ccccc1)[C@@H]1CCN(CCc2ccc3c(c2)CCO3)C1
not listed: [5] | [9] | [10]
inactive: all other assays above

CN(C)c1ccc(N=NS(=O)(=O)O)cc1
inactive: [1] | [3] | [4] | [6]

O=c1cc(-c2ccccc2)oc2ccccc12
inactive: [1] | [2] | [9] | [8]

COc1cc(NC(C)CCCN)c2ncccc2c1 (centres undefined)
inactive: [1] | [8]
active: [5] 23.7 µM | [6] 17.2 µM

— PubChem BioAssay (NCATS)
